The text below walks through data of paper PMC7862700, “An all-to-all approach to the identification of sequence-specific readers for epigenetic DNA modifications on cytosine”.

What all share (assay): DAPPL (digital affinity profiling via proximity ligation, sequencing); 10 mM Tris-HCl pH 7.5, 50 mM NaCl, 1 mM DTT, 4% glycerol, room temperature, 30 min; GST-TFs on glutathione beads, 16-mer random dsDNA library, 0.1% formaldehyde crosslink after washing; high values mean tight binding
Common to all, as to details: protein: recombinant; tags: N-terminal GST; dsDNA, one strand shown

In one experiment the target is T1, FLI1 (Homo sapiens, UniProt Q01543 1-452).
T1 sequence: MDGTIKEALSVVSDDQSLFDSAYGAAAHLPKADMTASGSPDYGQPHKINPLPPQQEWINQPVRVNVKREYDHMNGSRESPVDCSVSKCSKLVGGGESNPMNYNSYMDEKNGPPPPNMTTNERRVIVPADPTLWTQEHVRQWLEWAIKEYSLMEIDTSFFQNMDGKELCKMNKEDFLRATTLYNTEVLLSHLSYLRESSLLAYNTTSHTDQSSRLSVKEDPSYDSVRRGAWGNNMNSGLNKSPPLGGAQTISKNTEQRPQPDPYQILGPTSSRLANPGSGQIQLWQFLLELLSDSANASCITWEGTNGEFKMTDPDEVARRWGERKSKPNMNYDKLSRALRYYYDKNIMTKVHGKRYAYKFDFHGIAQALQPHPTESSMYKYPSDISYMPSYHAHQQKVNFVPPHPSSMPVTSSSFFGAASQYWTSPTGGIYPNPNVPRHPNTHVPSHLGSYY
In outline: (§1)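 The binding signal reported is, for every hexamer, its read frequency for a factor over its read frequency for the tag-only sample. Reads came from pools of yeast-expressed, GST-fused human transcription factors on glutathione beads, barcoded with DNA and mixed with that sample, which were incubated with 200 nmole of a random double-stranded 16-mer DNA library in Tris/NaCl/DTT/glycerol buffer at room temperature for 30 min. After washing, the pools were crosslinked with 0.1% formaldehyde, proximity-ligated with BsaI/T4 ligase for 1 h at 37 °C, PCR-amplified and sequenced on an Illumina NextSeq500.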

Another experiment has as its target T2, ELK1 (Homo sapiens, UniProt P19419 1-428).
T2 sequence: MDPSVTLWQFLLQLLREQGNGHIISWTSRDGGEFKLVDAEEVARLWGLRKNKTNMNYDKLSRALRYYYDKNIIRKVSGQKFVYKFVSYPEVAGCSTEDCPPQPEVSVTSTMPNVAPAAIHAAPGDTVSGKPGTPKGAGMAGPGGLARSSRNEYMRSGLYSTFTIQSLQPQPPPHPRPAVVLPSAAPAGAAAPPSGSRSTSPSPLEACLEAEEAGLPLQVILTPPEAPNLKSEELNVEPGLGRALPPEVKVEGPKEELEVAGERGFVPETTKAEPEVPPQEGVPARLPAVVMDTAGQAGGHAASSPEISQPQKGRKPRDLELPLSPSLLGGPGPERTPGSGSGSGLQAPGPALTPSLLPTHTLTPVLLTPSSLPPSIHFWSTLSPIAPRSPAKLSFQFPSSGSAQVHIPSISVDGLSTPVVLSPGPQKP
Summed up: as §1

For the next experiment, the target named is T3, GABPA (Homo sapiens, UniProt Q06546 1-454).
T3 sequence: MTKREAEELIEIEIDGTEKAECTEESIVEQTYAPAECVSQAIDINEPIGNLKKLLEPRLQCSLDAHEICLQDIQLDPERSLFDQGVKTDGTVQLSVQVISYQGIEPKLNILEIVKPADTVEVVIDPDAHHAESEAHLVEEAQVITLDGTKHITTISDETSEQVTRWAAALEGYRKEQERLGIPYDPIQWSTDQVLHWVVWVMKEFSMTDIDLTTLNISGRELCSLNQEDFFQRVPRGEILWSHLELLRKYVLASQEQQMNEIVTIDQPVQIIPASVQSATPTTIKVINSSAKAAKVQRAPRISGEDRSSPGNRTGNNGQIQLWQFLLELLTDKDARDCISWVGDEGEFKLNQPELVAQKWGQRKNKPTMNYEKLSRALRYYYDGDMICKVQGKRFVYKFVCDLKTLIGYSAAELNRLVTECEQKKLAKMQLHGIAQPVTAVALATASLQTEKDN
In outline: as §1

A further experiment has as its target T4, ERG (Homo sapiens, UniProt P11308 1-479).
T4 sequence: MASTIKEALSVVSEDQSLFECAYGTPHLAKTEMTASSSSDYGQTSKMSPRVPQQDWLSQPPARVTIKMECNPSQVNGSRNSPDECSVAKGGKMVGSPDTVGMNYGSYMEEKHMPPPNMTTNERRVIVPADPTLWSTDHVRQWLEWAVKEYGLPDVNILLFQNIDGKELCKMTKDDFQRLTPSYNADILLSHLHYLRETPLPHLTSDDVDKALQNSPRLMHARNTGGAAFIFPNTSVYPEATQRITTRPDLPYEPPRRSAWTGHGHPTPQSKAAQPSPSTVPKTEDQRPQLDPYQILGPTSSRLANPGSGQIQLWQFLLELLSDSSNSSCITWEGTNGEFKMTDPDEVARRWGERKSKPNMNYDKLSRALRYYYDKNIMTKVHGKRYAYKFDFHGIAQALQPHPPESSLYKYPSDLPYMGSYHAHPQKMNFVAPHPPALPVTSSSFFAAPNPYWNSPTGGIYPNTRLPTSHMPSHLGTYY
In outline: as §1

The target in a further experiment is ELF1 (Homo sapiens, UniProt P32519 1-619). Summed up:
as §1

The next experiment deals with T5, EHF (Homo sapiens, UniProt Q9NZC4 1-300).
T5 sequence: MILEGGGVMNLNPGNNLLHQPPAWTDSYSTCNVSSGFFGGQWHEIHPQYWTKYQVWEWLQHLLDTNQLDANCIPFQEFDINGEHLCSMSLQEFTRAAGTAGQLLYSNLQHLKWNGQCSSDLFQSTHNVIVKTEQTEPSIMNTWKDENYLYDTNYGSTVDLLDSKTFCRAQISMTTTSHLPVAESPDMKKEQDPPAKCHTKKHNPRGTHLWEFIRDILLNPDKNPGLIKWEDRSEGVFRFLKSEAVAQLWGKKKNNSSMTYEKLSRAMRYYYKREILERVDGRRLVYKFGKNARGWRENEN
Summed up:
as §1

The target of a further experiment is SPI1 (Homo sapiens, UniProt P17947 1-270). In outline: as §1
In a further experiment the target is SPIB (Homo sapiens, UniProt Q01892 1-262). In outline: as §1
For the next experiment, the target named is T6, ELK3 (Homo sapiens, UniProt P41970 1-407).
T6 sequence: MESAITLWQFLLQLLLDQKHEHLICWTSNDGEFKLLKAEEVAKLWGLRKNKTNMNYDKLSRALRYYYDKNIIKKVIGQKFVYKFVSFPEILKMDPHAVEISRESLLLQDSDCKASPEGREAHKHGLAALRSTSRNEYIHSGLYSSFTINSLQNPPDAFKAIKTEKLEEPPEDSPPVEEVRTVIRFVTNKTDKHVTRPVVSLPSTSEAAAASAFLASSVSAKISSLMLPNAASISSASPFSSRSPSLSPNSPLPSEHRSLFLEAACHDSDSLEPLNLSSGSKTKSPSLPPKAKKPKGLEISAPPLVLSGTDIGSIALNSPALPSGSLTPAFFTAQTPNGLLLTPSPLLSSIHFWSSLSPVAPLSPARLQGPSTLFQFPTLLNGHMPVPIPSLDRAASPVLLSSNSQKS
Summed up: as §1

A further experiment deals with T7, FEV (Homo sapiens, UniProt Q99581 1-238).
T7 sequence: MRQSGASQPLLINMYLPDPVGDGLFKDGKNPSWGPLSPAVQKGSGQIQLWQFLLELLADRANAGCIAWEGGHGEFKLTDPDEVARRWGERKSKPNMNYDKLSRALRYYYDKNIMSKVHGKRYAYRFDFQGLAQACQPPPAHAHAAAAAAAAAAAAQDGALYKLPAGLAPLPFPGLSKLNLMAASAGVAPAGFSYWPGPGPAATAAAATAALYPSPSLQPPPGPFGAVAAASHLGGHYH
In outline: as §1

Another experiment addresses ETV5 (Homo sapiens, UniProt P41161 1-510). In outline: as §1
A further experiment has as its target T8, SPIC (Homo sapiens, UniProt Q8N5J4 1-248).
T8 sequence: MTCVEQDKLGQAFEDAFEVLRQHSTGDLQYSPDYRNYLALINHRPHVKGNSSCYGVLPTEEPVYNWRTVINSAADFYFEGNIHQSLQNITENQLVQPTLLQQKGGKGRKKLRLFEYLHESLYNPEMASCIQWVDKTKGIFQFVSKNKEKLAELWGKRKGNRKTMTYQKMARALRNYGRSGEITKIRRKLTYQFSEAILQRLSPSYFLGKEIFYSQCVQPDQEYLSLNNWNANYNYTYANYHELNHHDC
Summed up: as §1

The target of another experiment is ELF4 (Homo sapiens, UniProt Q99607 1-663). Summed up:
as §1

Another experiment addresses T9, ELK4 (Homo sapiens, UniProt P28324-2 1-405).
T9 sequence: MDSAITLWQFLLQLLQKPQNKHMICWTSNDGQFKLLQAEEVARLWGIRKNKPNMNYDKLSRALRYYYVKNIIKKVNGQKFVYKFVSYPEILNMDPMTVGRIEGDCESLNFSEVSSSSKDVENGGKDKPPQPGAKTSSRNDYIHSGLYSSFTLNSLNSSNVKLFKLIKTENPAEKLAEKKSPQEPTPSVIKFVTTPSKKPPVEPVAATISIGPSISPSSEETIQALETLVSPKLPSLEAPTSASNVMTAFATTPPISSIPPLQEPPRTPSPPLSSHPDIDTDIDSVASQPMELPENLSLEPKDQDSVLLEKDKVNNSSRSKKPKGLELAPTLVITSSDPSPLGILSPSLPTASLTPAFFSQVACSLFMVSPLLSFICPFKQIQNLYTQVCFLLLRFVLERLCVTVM
Summed up:
as §1

The next experiment deals with T10, ETV2 (Homo sapiens, UniProt O00321 1-342).
T10 sequence: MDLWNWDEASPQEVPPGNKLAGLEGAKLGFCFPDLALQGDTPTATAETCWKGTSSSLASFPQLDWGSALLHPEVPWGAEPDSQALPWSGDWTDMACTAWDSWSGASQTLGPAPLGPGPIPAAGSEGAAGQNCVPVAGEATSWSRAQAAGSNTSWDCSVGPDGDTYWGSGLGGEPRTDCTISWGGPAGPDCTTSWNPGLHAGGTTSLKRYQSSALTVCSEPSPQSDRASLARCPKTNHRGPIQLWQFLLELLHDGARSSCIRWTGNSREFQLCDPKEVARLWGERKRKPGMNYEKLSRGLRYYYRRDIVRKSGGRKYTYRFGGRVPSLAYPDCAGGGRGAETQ
Summed up: as §1

For a further experiment, the target named is T11, ELF3 (Homo sapiens, UniProt P78545 1-371).
T11 sequence: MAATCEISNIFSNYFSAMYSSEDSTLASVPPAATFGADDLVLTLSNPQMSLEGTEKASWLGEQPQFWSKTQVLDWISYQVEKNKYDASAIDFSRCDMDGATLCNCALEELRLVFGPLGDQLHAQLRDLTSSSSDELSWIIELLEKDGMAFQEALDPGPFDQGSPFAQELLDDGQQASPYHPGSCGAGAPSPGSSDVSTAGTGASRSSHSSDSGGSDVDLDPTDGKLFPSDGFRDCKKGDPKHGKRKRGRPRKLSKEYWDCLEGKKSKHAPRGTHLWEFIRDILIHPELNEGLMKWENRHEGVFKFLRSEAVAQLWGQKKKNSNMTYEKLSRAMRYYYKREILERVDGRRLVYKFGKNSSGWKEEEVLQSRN
In outline:
as §1

In another experiment the target is ETV1 (Homo sapiens, UniProt P50549 1-477). Summed up: as §1
Sequence of ETV1 (P50549 whole entry): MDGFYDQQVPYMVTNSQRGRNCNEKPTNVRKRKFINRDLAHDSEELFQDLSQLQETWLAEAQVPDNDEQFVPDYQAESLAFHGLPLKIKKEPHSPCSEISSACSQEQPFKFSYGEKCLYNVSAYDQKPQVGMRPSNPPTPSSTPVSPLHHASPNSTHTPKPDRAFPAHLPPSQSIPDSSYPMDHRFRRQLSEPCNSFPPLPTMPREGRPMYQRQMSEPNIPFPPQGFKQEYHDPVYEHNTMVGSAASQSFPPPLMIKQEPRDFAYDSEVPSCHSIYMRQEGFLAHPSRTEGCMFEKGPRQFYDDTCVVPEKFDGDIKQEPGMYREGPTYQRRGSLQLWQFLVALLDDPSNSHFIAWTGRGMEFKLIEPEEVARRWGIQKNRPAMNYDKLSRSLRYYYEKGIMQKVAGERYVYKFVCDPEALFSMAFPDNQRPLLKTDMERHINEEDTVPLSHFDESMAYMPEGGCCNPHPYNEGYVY

Sequence of ELF4 (Q99607 whole entry): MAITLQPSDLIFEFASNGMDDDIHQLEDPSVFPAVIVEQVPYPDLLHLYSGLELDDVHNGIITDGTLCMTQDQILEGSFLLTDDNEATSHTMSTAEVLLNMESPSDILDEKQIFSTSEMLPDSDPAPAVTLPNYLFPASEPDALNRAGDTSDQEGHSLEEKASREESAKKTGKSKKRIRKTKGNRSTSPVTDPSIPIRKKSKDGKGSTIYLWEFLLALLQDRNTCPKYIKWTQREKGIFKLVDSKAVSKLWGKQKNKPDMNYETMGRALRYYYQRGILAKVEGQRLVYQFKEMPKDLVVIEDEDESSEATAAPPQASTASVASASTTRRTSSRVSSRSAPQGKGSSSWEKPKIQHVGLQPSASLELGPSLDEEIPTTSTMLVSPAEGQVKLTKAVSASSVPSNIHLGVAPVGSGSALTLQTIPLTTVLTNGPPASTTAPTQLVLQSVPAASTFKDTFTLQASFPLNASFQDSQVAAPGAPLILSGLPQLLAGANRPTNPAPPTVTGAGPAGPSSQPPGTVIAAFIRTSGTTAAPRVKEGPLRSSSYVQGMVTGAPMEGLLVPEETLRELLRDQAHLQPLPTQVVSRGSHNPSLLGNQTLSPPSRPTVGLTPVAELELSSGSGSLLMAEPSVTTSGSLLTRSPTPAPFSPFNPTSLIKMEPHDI
Sequence of ELF1 (P32519 whole entry): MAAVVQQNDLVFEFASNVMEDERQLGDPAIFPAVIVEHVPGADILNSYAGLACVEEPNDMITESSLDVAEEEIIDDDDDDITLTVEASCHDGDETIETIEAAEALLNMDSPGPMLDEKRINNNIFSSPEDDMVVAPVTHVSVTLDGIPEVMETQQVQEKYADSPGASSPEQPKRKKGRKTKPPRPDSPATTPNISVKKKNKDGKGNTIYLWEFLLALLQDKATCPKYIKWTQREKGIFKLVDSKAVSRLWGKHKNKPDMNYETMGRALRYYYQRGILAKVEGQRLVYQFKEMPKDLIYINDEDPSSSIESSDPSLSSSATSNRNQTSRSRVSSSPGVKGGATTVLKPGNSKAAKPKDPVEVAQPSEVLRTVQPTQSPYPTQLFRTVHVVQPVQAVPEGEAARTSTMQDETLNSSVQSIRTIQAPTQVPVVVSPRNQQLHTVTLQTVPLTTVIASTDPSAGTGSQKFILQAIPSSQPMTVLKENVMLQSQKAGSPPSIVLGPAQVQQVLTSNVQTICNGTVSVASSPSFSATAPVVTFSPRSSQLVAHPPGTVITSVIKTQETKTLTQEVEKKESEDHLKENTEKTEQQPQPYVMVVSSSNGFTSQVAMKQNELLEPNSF
Sequence of SPIB (Q01892 whole entry): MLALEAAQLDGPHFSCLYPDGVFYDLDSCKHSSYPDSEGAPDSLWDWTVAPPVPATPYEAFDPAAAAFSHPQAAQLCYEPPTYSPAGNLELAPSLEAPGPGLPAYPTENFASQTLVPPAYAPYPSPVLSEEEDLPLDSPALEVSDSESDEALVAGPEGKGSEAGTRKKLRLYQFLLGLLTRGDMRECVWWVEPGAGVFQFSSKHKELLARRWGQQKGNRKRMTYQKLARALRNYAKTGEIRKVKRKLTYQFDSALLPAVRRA
Sequence of ETV5 (P41161 whole entry): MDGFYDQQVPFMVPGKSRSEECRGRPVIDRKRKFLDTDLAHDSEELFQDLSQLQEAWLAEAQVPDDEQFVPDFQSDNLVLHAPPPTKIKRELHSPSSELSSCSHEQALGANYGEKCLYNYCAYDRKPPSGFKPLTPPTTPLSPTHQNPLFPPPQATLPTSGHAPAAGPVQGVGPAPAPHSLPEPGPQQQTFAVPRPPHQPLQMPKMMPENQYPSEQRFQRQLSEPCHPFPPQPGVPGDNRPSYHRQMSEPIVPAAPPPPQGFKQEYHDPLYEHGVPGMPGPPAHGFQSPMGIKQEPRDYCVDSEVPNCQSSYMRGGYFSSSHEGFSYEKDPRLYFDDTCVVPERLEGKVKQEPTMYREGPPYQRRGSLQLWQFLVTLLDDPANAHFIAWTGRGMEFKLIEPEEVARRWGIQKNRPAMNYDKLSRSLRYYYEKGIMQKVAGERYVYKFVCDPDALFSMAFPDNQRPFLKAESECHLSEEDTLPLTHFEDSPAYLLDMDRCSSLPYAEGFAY

In the case of CGTCAA, the binding signal in the experiment with FLI1 was 1.2 fold enrichment (6-mer frequency, TF over GST control); in the experiment with ELK1, 1.15 fold enrichment (6-mer frequency, TF over GST control); in the experiment with GABPA, 1.19 fold enrichment (6-mer frequency, TF over GST control); with ERG it was 1.11 fold enrichment (6-mer frequency, TF over GST control); in the experiment with ELF1, 1.11 fold enrichment (6-mer frequency, TF over GST control); in the experiment with EHF, 1.12 fold enrichment (6-mer frequency, TF over GST control). For the same sequence, the binding signal with SPI1 was 1.01 fold enrichment (6-mer frequency, TF over GST control); with SPIB, 1.27 fold enrichment (6-mer frequency, TF over GST control); with ELK3, 1.06 fold enrichment (6-mer frequency, TF over GST control); with FEV, 1.08 fold enrichment (6-mer frequency, TF over GST control); in the experiment with ETV5, 1.08 fold enrichment (6-mer frequency, TF over GST control); with SPIC it was 1.19 fold enrichment (6-mer frequency, TF over GST control). Besides, the binding signal with ELF4 was 1.15 fold enrichment (6-mer frequency, TF over GST control); with ELK4, 1.12 fold enrichment (6-mer frequency, TF over GST control); with ETV2, 1.2 fold enrichment (6-mer frequency, TF over GST control); with ELF3, 1.2 fold enrichment (6-mer frequency, TF over GST control); in the experiment with ETV1, 1.12 fold enrichment (6-mer frequency, TF over GST control).
Turning to TGACAC, the binding signal with FLI1 is 1.13 fold enrichment (6-mer frequency, TF over GST control); with ELK1 it was 1.27 fold enrichment (6-mer frequency, TF over GST control); in the experiment with GABPA, 1.07 fold enrichment (6-mer frequency, TF over GST control); with ERG it was 1.2 fold enrichment (6-mer frequency, TF over GST control); with ELF1, 1.17 fold enrichment (6-mer frequency, TF over GST control); in the experiment with EHF, 1.15 fold enrichment (6-mer frequency, TF over GST control). Besides, the binding signal was 1.13 fold enrichment (6-mer frequency, TF over GST control) with SPI1; 1.11 fold enrichment (6-mer frequency, TF over GST control) with SPIB; 1.22 fold enrichment (6-mer frequency, TF over GST control) with ELK3; 1.11 fold enrichment (6-mer frequency, TF over GST control) in the experiment with FEV; 1.11 fold enrichment (6-mer frequency, TF over GST control) in the experiment with ETV5; 1.07 fold enrichment (6-mer frequency, TF over GST control) with SPIC. For the same sequence, the binding signal in the experiment with ELF4 is 1.1 fold enrichment (6-mer frequency, TF over GST control); with ELK4 it was 1.18 fold enrichment (6-mer frequency, TF over GST control); with ETV2, 1.15 fold enrichment (6-mer frequency, TF over GST control); with ELF3, 1.14 fold enrichment (6-mer frequency, TF over GST control); with ETV1, 1.1 fold enrichment (6-mer frequency, TF over GST control).
